Data published in PubChem BioAssay AID588763 (NMMLSC, 2011).
Results with a measured potency or affinity are listed apart. Activity calls are given as the source filed them. The rule behind the calls is not given here.

molecular target: Beta-2 adrenergic receptor (Homo sapiens) (UniProt P07550); experiment: beta2AR agonists driving receptor internalization, dose response, cell-based, FAP fluorogen, flow cytometry, cherry pick 1 (AID 588763); conditions: AM2.2-beta2AR cells, 90 min; series mostly up to 33 µM; activation (receptor internalization): at the top concentration
Sequence (P07550 whole entry, looked up): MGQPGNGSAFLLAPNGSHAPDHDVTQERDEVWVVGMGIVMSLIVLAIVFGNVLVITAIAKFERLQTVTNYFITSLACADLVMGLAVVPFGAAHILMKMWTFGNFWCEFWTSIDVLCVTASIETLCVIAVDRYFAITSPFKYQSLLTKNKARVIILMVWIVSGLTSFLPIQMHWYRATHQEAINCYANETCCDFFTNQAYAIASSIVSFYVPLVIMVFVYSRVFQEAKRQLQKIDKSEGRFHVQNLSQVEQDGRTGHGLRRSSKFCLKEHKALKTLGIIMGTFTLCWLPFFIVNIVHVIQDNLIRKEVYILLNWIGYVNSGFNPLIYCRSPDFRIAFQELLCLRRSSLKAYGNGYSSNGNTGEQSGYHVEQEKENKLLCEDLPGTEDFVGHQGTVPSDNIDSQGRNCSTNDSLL

Activation (receptor internalization), inactive:
CCOc1ccc(NC(=O)Cn2nnc(-c3ccccc3NC(=O)C3CC3)n2)cc1 -7%, Cc1ccccc1NC(=O)COc1ccc(S(=O)(=O)N2CCCC2)cc1C -0.639%, COc1cccc(-c2ccc(NC(=O)C3CCCN(Cc4cnn(C(C)C)c4)C3)cc2)c1 (stereo not drawn) 28.5%, COC(=O)[C@@H](NC(=O)c1cc(COc2cncc(Cl)c2)on1)c1ccccc1 2.04%, COc1cccc(-c2ccc(NC(=O)C3CCCN(Cc4ccccn4)C3)cc2)c1 (stereo not drawn) 11.9%, COc1ccccc1-c1cc(C(F)(F)F)nc(S(=O)(=O)CCCC(=O)N2CCOCC2)n1 38.6%, Cc1ccc(C(=O)c2cc([N+](=O)[O-])ccc2N2CCCCC2)c(C)c1 47.8%, COc1ccc(NC(=O)Cn2nnc(-c3ccc(CN4CCOCC4)cc3)n2)c(OC)c1 -14.8%, COc1cc(NC(=O)c2ccco2)c(OC)cc1NC(=O)c1cc(OC)c(OC)c(OC)c1 4.51%, O=C(Nc1ccc2oc(-c3ccccc3F)nc2c1)c1ccc2c(c1)OCCO2 22.6%, COc1ccc(C(CCNCc2ccc(OC(C)C)cc2)c2ccccc2OC)cc1 (stereo not drawn) 59.8%, Cc1cccc(-c2nnc(SCc3nc4ccccc4[nH]3)n2Cc2ccco2)c1 -12.9%, O=C(c1ccc(OC2CCN(Cc3ccccc3C(F)(F)F)CC2)cc1)N1CCCCC1 37.8%, N=c1n(CC(=O)c2ccc(Br)cc2)c2ccccc2n1Cc1ccccc1 110%, COc1ccc(-n2nc3c(N4CCC(C(=O)NCc5cccc(C)c5)CC4)nnc(C)c3c2C)cc1 48.5%, Cc1ccc(-c2nc(NC(=O)c3cc(C(C)(C)C)nn3C)sc2C)cc1Cl 14.2%, O=C(Nc1ccc2nc(-c3cccs3)c(-c3cccs3)nc2c1)N1CCOCC1 20.4%, NS(=O)(=O)c1ccc(NC(=O)c2cccc(N3C(=O)c4ccccc4C3=O)c2)cc1 95.3%, Fc1ccc(Sc2nc(-c3ccccc3)nnc2C(F)(F)F)cc1 101%, Cc1ccc(OCc2cc(C(=O)NCc3cc(F)ccc3C)no2)cn1 -17.5%, COc1ccc(Cl)c(NC(=O)Cn2nnc(-c3ccccc3N)n2)c1 7.97%, COc1ccc(OC)c(NC(=O)c2sc3nc(C)cc(C)c3c2N)c1 0.987% [at 1.22 µM], COc1ccc(-n2nc3c(N4CCC(C(=O)NCc5ccco5)CC4)nnc(C)c3c2C)cc1 11%, O=C(Nc1ccc(S(=O)(=O)N2CCCCC2c2cccnc2)cc1)c1ccccc1F (stereo not drawn) 27.6%, COc1ccc(N2CCN(C(=O)CN(C)S(=O)(=O)c3cc(C)ccc3OC)CC2)cc1 -4.19%, CCOc1cccc(CN2CCC(Oc3ccc(C(=O)N4CCCC4)cc3)CC2)c1 -17.1%, CC(NCc1ccc(OCc2ccc(Cl)cc2)cc1)C(O)c1ccccc1 (stereo not drawn) 66.1%, COc1ccccc1C(=O)Nc1ccc(S(=O)(=O)N2CCCCC2c2cccnc2)cc1 (stereo not drawn) -6.5%, Cc1ccccc1OCc1nc(-c2ccc(NC(=O)c3ccc4c(c3)OCO4)cc2)no1 2.95%, CCCCn1c(=N)n(CC(=O)c2ccc(Br)s2)c2ccccc21 98.7%, Cc1cc(S(=O)(=O)N2CCOCC2)ccc1OCC(=O)Nc1cccc(C(F)(F)F)c1 6.22%

outcome, inactive:
COCC(C)NC(=O)CCS(=O)(=O)c1nc(-c2ccc(OC)cc2)cc(C(F)(F)F)n1 (stereo not drawn), COc1ccc(OC)c(S(=O)(=O)N(C)CC(=O)N2CCN(c3ccccc3F)CC2)c1
